Most compounds without a hit are left out; they make up all but 0.9% or so of the library.
PPARg SRC3 recr: PPARgamma agonists recruiting SRC-3 coactivator, primary screen, biochemical. Peroxisome proliferator-activated receptor gamma (Homo sapiens), P37231. biochemical PPARgamma/SRC-3 coactivator recruitment assay. hit rate 0.26% among 200,000. activation, % at 8 µM; in the data active = activation above about 23%;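 note: 0% = DMSO and 100% = reference agonist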
Target sequence (P37231 whole entry, looked up): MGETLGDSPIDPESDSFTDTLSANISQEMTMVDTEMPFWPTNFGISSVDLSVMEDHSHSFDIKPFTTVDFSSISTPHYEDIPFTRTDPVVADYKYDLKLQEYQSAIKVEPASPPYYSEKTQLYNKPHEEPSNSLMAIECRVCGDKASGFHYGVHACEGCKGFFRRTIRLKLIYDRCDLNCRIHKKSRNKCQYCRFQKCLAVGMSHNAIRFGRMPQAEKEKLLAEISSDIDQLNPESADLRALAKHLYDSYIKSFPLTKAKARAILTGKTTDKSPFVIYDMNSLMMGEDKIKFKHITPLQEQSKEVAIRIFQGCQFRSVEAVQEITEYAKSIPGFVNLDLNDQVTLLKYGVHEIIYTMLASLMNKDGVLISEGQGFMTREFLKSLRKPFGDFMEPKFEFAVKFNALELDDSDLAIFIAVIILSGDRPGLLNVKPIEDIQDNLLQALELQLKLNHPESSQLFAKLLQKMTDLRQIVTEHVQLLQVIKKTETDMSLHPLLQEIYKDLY
TR-FRET SRC-2 ct: TR-FRET signal artefacts, primary screen, artefact control for PPARgamma SRC-2 agonist project, biochemical; TR-FRET ratio at 8 µM; hit rate 0.4% among 200,000; TR-FRET artefact counter-screen; stronger effect = higher value; AID 1049, 2008; in the data active = TR-FRET ratio above about 2000
SRC3 TRFRET art: TR-FRET detection interference compounds, artefact control for PPARgamma SRC-3 recruitment agonists, biochemical, TR-FRET ratio; TR-FRET artefact counter-screen, PPARgamma/SRC-3 format; stronger effect = higher value; TR-FRET ratio at 8 µM; hit rate 0.39% among 99,000; in the data active = TR-FRET ratio above about 2000
PPARg SRC-1 ag: PPARgamma agonists recruiting SRC-1 coactivator, primary screen, biochemical; activation, % at 8 µM; PPARgamma-SRC-1 coactivator recruitment biochemical assay; AID 631, 2007; hit rate 0.41% among 200,000; Peroxisome proliferator-activated receptor gamma (Homo sapiens), P37231; in the data active = activation above about 19%;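 note: 0% = DMSO and 100% = reference agonist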
SRC1 TRFRET art: TR-FRET detection interference compounds, primary screen, artefact control for PPARgamma SRC-1 recruitment agonists, biochemical, TR-FRET emission ratio; AID 1051, 2008; TR-FRET ratio at 8 µM; TR-FRET detection artefact counter-screen; stronger effect = higher value; hit rate 0.34% among 99,000; in the data active = TR-FRET ratio above about 2300
PPARg SRC-2 ag: agonists of PPARg-SRC-2 recruitment, primary screen, biochemical, HTS; Peroxisome proliferator-activated receptor gamma (Homo sapiens), P37231; PPARgamma LBD-SRC-2 recruitment; activation, % at 8 µM; hit rate 0.34% among 200,000; AID 1032, 2008;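 note: 0% = vehicle and 100% = reference agonist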
PPARg SRC2 ag: agonists of PPARgamma SRC-2 coactivator recruitment, confirmation, biochemical, HTS; shares compounds with PPARg SRC3 recr; biochemical SRC-2 recruitment by PPARgamma; activation, % at 8 µM; hit rate 52% among 790; AID 1297, 2008;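 note: 0% = vehicle alone and 100% = reference agonist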
PPARg SRC1 ag: PPARgamma agonists recruiting SRC-1 coactivator, confirmation, biochemical; shares compounds with PPARg SRC3 recr; PPARgamma–SRC-1 coactivator recruitment biochemical assay; activation, % at 8 µM; hit rate 43% among 790; AID 1300, 2008; in the data active = activation above about 20%;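 note: 0% = vehicle wells and 100% = reference agonist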
PPARg SRC3 conf: PPARgamma-driven SRC-3 coactivator recruitment agonists, confirmation, biochemical; hit rate 29% among 790; AID 1301, 2008; biochemical PPARgamma-SRC-3 coactivator recruitment, agonist mode; activation, % at 8 µM; shares compounds with PPARg SRC3 recr; in the data active = activation above about 24%;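 note: 0% = vehicle wells and 100% = reference agonist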
* marks the source's active call; other numbers are inactive results. Cut-off read from the data, not from the text of the source, unless noted: active = activation above about 22%; inactive = the rest.

Screening Cc1ccccc1C(=O)Nc1ccc(C(=O)N/N=C/c2ccc(O)c(Br)c2)cc1 returned PPARg SRC3 recr 5.6, TR-FRET SRC-2 ct 1763, SRC3 TRFRET art 1769, PPARg SRC-1 ag 13.1, SRC1 TRFRET art 1692 and PPARg SRC-2 ag 5.1.
For O=[N+]([O-])c1ccc(CN2CCN(Cc3c[nH]c4ccccc34)CC2)cc1 the results were PPARg SRC3 recr -1.4, TR-FRET SRC-2 ct 1416, SRC3 TRFRET art 1412, PPARg SRC-1 ag 1.1, SRC1 TRFRET art 1673 and PPARg SRC-2 ag -2.9.
`Cc1ccc(S(=O)(=O)c2nc(-c3cccs3)oc2SCC(N)=O)cc1` gave PPARg SRC3 recr 16.0, TR-FRET SRC-2 ct 1927, PPARg SRC-1 ag 12.2, PPARg SRC-2 ag 31.2*, PPARg SRC2 ag 31.6*, PPARg SRC1 ag 31.7* and PPARg SRC3 conf 21.0.
Screening Cc1c(N=NC2=C(O)CCCC2=O)c(=O)n(-c2ccccc2)n1C returned PPARg SRC3 recr -1.5, TR-FRET SRC-2 ct 1735, SRC3 TRFRET art 1640, PPARg SRC-1 ag 11.2, SRC1 TRFRET art 2049 and PPARg SRC-2 ag 7.5.
Screening O=C1c2ccccc2-c2cccc(NS(=O)(=O)c3ccc(C(F)(F)F)cc3)c21 returned PPARg SRC3 recr 30.9*, TR-FRET SRC-2 ct 1656, PPARg SRC-1 ag 12.5, PPARg SRC-2 ag 11.2, PPARg SRC2 ag 24.0*, PPARg SRC1 ag 21.7* and PPARg SRC3 conf 14.4.
Screening CC(=O)c1ccc(NC(=O)CSc2ccc3nnc(-c4cccnc4)n3n2)cc1 returned PPARg SRC3 recr 1.9, TR-FRET SRC-2 ct 1751, SRC3 TRFRET art 1521, PPARg SRC-1 ag 1.9, SRC1 TRFRET art 1480 and PPARg SRC-2 ag -1.0.
Screening Oc1cc2ccccc2cc1-c1n[nH]c(=S)n1Cc1ccco1 returned PPARg SRC3 recr 16.4, TR-FRET SRC-2 ct 1822, SRC3 TRFRET art 1823, PPARg SRC-1 ag 21.5*, SRC1 TRFRET art 2134, PPARg SRC-2 ag 4.8, PPARg SRC2 ag 7.5, PPARg SRC1 ag 12.3 and PPARg SRC3 conf 10.5.
Screening CCn1c(SCC(=O)OC)nnc1-c1ccncc1 returned PPARg SRC3 recr 3.0, TR-FRET SRC-2 ct 1400, PPARg SRC-1 ag -2.6 and PPARg SRC-2 ag 1.9.
Screening Cc1ccc(C(c2c(C)n(C)n(-c3ccccc3)c2=O)c2c(C)n(C)n(-c3ccccc3)c2=O)s1 returned PPARg SRC3 recr -0.3, TR-FRET SRC-2 ct 1346, SRC3 TRFRET art 1524, PPARg SRC-1 ag -3.3, SRC1 TRFRET art 1856 and PPARg SRC-2 ag -6.0.
`c1ccc2[nH]c(CSc3ncnc4c3oc3ccccc34)nc2c1` gave PPARg SRC3 recr 72.1*, TR-FRET SRC-2 ct 2940*, PPARg SRC-1 ag 44.4*, PPARg SRC-2 ag 70.5*, PPARg SRC2 ag 43.8*, PPARg SRC1 ag 30.1* and PPARg SRC3 conf 29.2*.
For Cc1ccccc1-c1n[nH]c(=S)o1 the results were PPARg SRC3 recr 79.2*, TR-FRET SRC-2 ct 3075*, PPARg SRC-1 ag 46.1*, PPARg SRC-2 ag 67.5*, PPARg SRC2 ag 49.9*, PPARg SRC1 ag 33.5* and PPARg SRC3 conf 35.6*.
For O=c1c2ccccc2c(-c2n[nH]c(=S)o2)nn1Cc1ccccc1 the results were PPARg SRC3 recr 15.8, TR-FRET SRC-2 ct 2234*, SRC3 TRFRET art 2375*, PPARg SRC-1 ag 23.4*, SRC1 TRFRET art 2576*, PPARg SRC-2 ag 27.8*, PPARg SRC2 ag 48.7*, PPARg SRC1 ag 42.1* and PPARg SRC3 conf 30.9*.

Assay outcomes (PubChem BioAssay)
